Structures are written as SMILES. “And” between values parts separate entries of the source, which are not always exact repeats. Identical values can stand only once. Inconclusive results are not listed. More than one record can exist for a structure, and the calls need not agree. The source made the active and inactive calls. Rule for the calls, unless noted: active = hit-call score of the fitted dose curve at least 0.9, where 1 is the maximum; inactive = score below 0.9.

Read-out in assay [1]: Interleukin-8 (IL8), CXCL8 (gene 3576)
The assay can be described thus: BSK_3C_IL8: BioMAP Diversity Plus: 3C Assay for Interleukin-8 (IL8) Biomarker Activity (AID 2283020). As to conditions: primary human endothelial cells (HUVEC); actives raise or lower the signal. An outline of the steps:
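HUVEC, 3C stimulation; 24 h compound exposure; IL-8 read by ELISA; gain or loss of signal fitted relative to DMSO control.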

Read-out in assay [2]: Monokine induced gamma interferon (MIG), CXCL9 (gene 4283)
The experiment in a line: BSK_3C_MIG: BioMAP Diversity Plus: 3C Assay for Monokine induced gamma interferon (MIG) Biomarker Activity (AID 2283021).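 For AC50: MIG protein level measured by immunoassay in the treated endothelial cultures.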 As to conditions: primary human endothelial cells (HUVEC); actives raise or lower the signal. A digest of the protocol: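 HUVEC, 3C system; 24 h chemical exposure; MIG by ELISA; bidirectional fit vs DMSO baseline.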

For assay [3], the target named is human Vitamin D Receptor (VDR), VDR (gene 7421) (UniProt P11473). The assay can be described thus: ATG_VDR_TRANS: Attagene TRANS-FACTORIAL HepG2 Assay for human Vitamin D Receptor (VDR) (AID 2283022; active = hit-call score of the fitted dose curve at least 0.9, where 1 is the maximum). An outline of the steps:
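Transactivation by an exogenous VDR-Gal4 chimera in transiently transfected HepG2 cells was measured as reporter transcript level 24 hours after chemical treatment. RT-PCR products were analysed by capillary electrophoresis and fitted in the positive direction relative to DMSO.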

Assay [4] in a line: BSK_3C_SRB: Viability Assessment in the BioMAP Diversity Plus: 3C Assay (AID 2283023).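 Note: fitted both ways against DMSO so a hit may be signal rise or drop.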 As to conditions: primary human endothelial cells (HUVEC). A digest of the protocol: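 Cytotoxicity readout in parallel HUVEC 3C cultures: after 24 h compound exposure, cells fixed with 10% TCA, stained with 0.1% SRB and read at 560 nm. Gain or loss relative to DMSO fitted.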
Read-out in assay [5]: Matrix Metallopeptidase 1 (MMP1), MMP1 (gene 4312)
The experiment in a line: BSK_BE3C_MMP1: BioMAP Diversity Plus: BE3C Assay for Matrix Metallopeptidase 1 (MMP1) Biomarker Activity (AID 2283024). As to conditions: primary human bronchial epithelial cells; actives raise or lower the signal. A digest of the protocol:
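ELISA read-out of MMP1 in human lung bronchial epithelial primary cultures, 24 h post-dose; bidirectional curve fit vs DMSO baseline, gain or loss of signal scored.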

The nature of assay [6]: BSK_3C_Vis: BioMAP Diversity Plus: 3C Assay for Morphology Visualization (AID 2283025).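 For AC50: light microscopy image of cell morphology used as background control.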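 Note: fitted both ways so gain or loss versus DMSO counts.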 As to conditions: primary human endothelial cells (HUVEC). An outline of the steps:
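HUVEC, 3C system; light microscopy of morphology at 24 h post-dose. Bidirectional fit vs DMSO baseline. Secondary readout, background-control function.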

Read-out in assay [7]: Pselectin, SELP (gene 6403)
The assay can be described thus: BSK_4H_Pselectin: BioMAP Diversity Plus: 4H Assay for Pselectin Biomarker Activity (AID 2283026). Particulars: primary human endothelial cells (HUVEC); actives raise or lower the signal. An outline of the steps: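 HUVEC, 24 h chemical exposure; P-selectin read by ELISA. Bidirectional curve fit vs DMSO baseline; gain or loss of signal scored.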

A short description of assay [8]: BSK_4H_SRB: Viability Assessment in the BioMAP Diversity Plus: 4H Assay (AID 2283027).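 For AC50: curves fitted both ways versus DMSO so AC50 may be loss or gain.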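 Note: cells exposed to compound for 24 h before staining.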 Particulars: primary human endothelial cells (HUVEC). An outline of the steps:
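Cytotoxicity readout: sulforhodamine B (0.1%) staining of total protein after 10% TCA fixation, measured at 560 nm in human umbilical vein endothelium at 24 h. DMSO set the baseline; fitting was bidirectional.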

The nature of assay [9]: BSK_BE3C_SRB: Viability Assessment in the BioMAP Diversity Plus: BE3C Assay (AID 2283028).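 For AC50: fitted both ways so AC50 may mark signal gain or loss versus DMSO.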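 Note: measured 24 h after chemical dosing.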 Particulars: primary human bronchial epithelial cells. An outline of the steps: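 Cytotoxicity read-out: SRB (0.1%) staining of TCA-fixed (10%) human lung bronchial epithelial cells, absorbance 560 nm, 24 h post-dosing. Curves fitted both directions relative to DMSO.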
Read-out in assay [10]: Thrombomodulin, THBD (gene 7056)
The assay can be described thus: BSK_3C_Thrombomodulin: BioMAP Diversity Plus: 3C Assay for Thrombomodulin Biomarker Activity (AID 2283029). Particulars: primary human endothelial cells (HUVEC); actives raise or lower the signal. An outline of the steps:
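HUVEC, 3C conditions; compound 24 h; thrombomodulin by ELISA; bidirectional curve fit vs DMSO baseline; parallel SRB total-protein staining for cytotoxicity.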

Read-out in assay [11]: Urokinase-type plasminogen activator receptor (uPAR), PLAUR (gene 5329)
The experiment in a line: BSK_4H_uPAR: BioMAP Diversity Plus: 4H Assay for Urokinase-type plasminogen activator receptor (uPAR) Biomarker Activity (AID 2283030). As to conditions: primary human endothelial cells (HUVEC); actives raise or lower the signal. An outline of the steps: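 uPAR level read by ELISA on HUVEC cultures (BioMAP 4H) 24 h post-dosing, analyzed for gain or loss relative to DMSO. Parallel SRB staining assessed overt cytotoxicity.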

Read-out in assay [12]: Vascular endothelial growth factor receptor 2 (Homo sapiens) (UniProt P35968)
The assay can be described thus: BSK_4H_VEGFRII: BioMAP Diversity Plus: 4H Assay for Vascular endothelial growth factor receptor 2 (VEGFR2) Biomarker Activity (AID 2283031).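 For AC50: cell-surface VEGFR2 protein level quantified by ELISA.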 Particulars: primary human endothelial cells (HUVEC); actives raise or lower the signal. A digest of the protocol: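 Measured by ELISA after 24 h of compound treatment: VEGFR2 on primary human umbilical vein endothelial cells, fitted in both directions relative to DMSO. Parallel cultures received SRB staining (560 nm) for overt cytotoxicity.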

Read-out in assay [13]: Human Leukocyte Antigen - DR isotype (HLADR), HLA-DRA (gene 3122)
The assay can be described thus: BSK_BE3C_HLADR: BioMAP Diversity Plus: BE3C Assay for Human Leukocyte Antigen - DR isotype (HLADR) Biomarker Activity (AID 2283032). As to conditions: primary human bronchial epithelial cells; actives raise or lower the signal. An outline of the steps:
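Primary human bronchial epithelial cells (BE3C); 24 h chemical exposure; HLA-DR by ELISA; bidirectional curve fit vs DMSO baseline.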

Read-out in assay [14]: Vascular cell adhesion molecule 1 (VCAM1), VCAM1 (gene 7412)
The experiment in a line: BSK_4H_VCAM1: BioMAP Diversity Plus: 4H Assay for Vascular cell adhesion molecule 1 (VCAM1) Biomarker Activity (AID 2283033).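 For outcome: cell-surface VCAM-1 protein measured by ELISA.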 As to conditions: primary human endothelial cells (HUVEC); actives raise or lower the signal. An outline of the steps:
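HUVEC, 24 h post-dose; VCAM-1 by ELISA. Bidirectional curve fit vs DMSO baseline. Parallel SRB total-protein stain (0.1% SRB after 10% TCA fixation, 560 nm) for cytotoxicity.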

Read-out in assay [15]: Interferon-gamma inducible Protein 10 (IP10), CXCL10 (gene 3627)
The experiment in a line: BSK_BE3C_IP10: BioMAP Diversity Plus: BE3C Assay for Interferon-gamma inducible Protein 10 (IP10) Biomarker Activity (AID 2283034). As to conditions: primary human bronchial epithelial cells; actives raise or lower the signal. An outline of the steps:
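ELISA readout of IP-10 in BE3C system: primary human bronchial epithelial cells, 24 h post-dosing; bidirectional curve fit vs DMSO baseline.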

Read-out in assay [16]: Monokine induced gamma interferon (MIG), CXCL9 (gene 4283)
The assay can be described thus: BSK_BE3C_MIG: BioMAP Diversity Plus: BE3C Assay for Monokine induced gamma interferon (MIG) Biomarker Activity (AID 2283035).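 For outcome: MIG protein measured by ELISA in BE3C cultures after 24 h of dosing.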 Particulars: primary human bronchial epithelial cells; actives raise or lower the signal. A digest of the protocol: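 hu bronchial epithelial 1° cells, 24 h cpd; MIG by ELISA; bidirectional fit, DMSO = baseline.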

Read-out in assay [17]: Transforming growth factor beta 1 (TGFb1), TGFB1 (gene 7040)
The experiment in a line: BSK_BE3C_TGFb1: BioMAP Diversity Plus: BE3C Assay for Transforming growth factor beta 1 (TGFb1) Biomarker Activity (AID 2283036;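 for outcome: TGF-b1 protein level measured by ELISA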). As to conditions: primary human bronchial epithelial cells; actives raise or lower the signal. A digest of the protocol:
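Read-out: ELISA for TGF-b1 in primary human bronchial epithelial cultures, 24 h post-dose. Bidirectional curve fitting vs DMSO control; gain or loss of signal both scored.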

Read-out in assay [18]: Plasminogen activator inhibitor-1 (PAI1), SERPINE1 (gene 5054)
The assay can be described thus: BSK_BE3C_PAI1: BioMAP Diversity Plus: BE3C Assay for Plasminogen activator inhibitor-1 (PAI1) Biomarker Activity (AID 2283037). Particulars: primary human bronchial epithelial cells; actives raise or lower the signal. An outline of the steps: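 ELISA read-out of PAI-1 from human bronchial epithelial primary cells, 24 h post-dosing; bidirectional curve fit vs DMSO baseline, gain or loss of signal scored.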

Read-out in assay [19]: urokinase plasminogen activator (uPA), PLAU (gene 5328)
The assay can be described thus: BSK_BE3C_uPA: BioMAP Diversity Plus: BE3C Assay for urokinase plasminogen activator (uPA) Biomarker Activity (AID 2283038).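 For outcome: uPA protein level quantified by ELISA in cell cultures; uPA read one day after compound addition.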 As to conditions: primary human bronchial epithelial cells; actives raise or lower the signal. A digest of the protocol:
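ELISA for uPA on human primary bronchial epithelial cultures 24 h post-treatment, gain or loss against DMSO. Parallel SRB staining (0.1% after 10% TCA fixation, 560 nm) assessed overt cytotoxicity.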

Read-out in assay [20]: Urokinase-type plasminogen activator receptor (uPAR), PLAUR (gene 5329)
The assay can be described thus: BSK_BE3C_uPAR: BioMAP Diversity Plus: BE3C Assay for Urokinase-type plasminogen activator receptor (uPAR) Biomarker Activity (AID 2283039).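 For outcome: uPAR protein level measured by ELISA on the cells; cells exposed to compound for one day before measurement.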 As to conditions: primary human bronchial epithelial cells; actives raise or lower the signal. A digest of the protocol:
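ELISA readout of uPAR on human lung primary bronchial epithelial cells, 24 h post-dosing. Bidirectional curve fit relative to DMSO vehicle baseline; gain or loss of signal both scored.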

human Vitamin D Receptor (VDR), VDR (gene 7421), sequence (P11473 whole entry, looked up, the tested form may be a part): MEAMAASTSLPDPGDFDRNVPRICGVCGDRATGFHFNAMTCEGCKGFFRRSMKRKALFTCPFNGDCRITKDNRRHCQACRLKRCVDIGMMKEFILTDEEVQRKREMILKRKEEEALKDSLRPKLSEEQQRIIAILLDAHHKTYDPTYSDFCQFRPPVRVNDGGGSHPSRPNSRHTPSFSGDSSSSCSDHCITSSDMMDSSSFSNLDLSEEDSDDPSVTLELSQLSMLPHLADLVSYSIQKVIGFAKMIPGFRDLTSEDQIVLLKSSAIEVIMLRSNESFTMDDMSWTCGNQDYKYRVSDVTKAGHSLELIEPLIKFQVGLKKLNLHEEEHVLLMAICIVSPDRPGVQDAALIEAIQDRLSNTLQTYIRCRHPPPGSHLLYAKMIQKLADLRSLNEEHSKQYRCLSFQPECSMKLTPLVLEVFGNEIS

Take `Cc1cc(O)c(C(C)(C)C)cc1C(C)(C)C`: the half-maximal activity concentration (AC50) in assay [1] was 2.73 µM (active); in [2], 11.5 µM (active); in assay [4] it was 3.99 µM (active); in assay [5], 9.45 µM (active); in [6], 12.5 µM (active); in assay [7], 5.32 µM (active). Besides, the AC50 in assay [8] is 4.77 µM (active); in [9], 5.9 µM (active); in assay [10], 4.96 µM (active); in assay [11], 3.28 µM (active); in assay [13], 5.31 µM (active); in assay [14], 4.86 µM (active). Also, the AC50 in [15] is 6.09 µM (active); in assay [16], 11 µM (active); in assay [17], 5.2 µM (active); in assay [18], 5.28 µM (active); in assay [19], 5.51 µM (active); in [20] it was 5.33 µM (active). Also, the result in assay [3] and in [12] was inactive.

`FC(F)(F)C(F)(F)C(F)(F)C(F)(F)C(F)(F)C(F)(F)CC[Si](Cl)(Cl)Cl`: the outcome in assay [1], in assay [2], in [3], in [4], in assay [5] and in [7] was inactive. Moreover, the result in assay [8], in [9], in [10], in assay [11], in [12] and in assay [13] was inactive. The outcome in assay [14], in assay [15], in assay [16], in [18], in [19] and in assay [20] was inactive.

As to `O=C=Nc1cccc2c(N=C=O)cccc12`, the outcome in assay [1], in [2], in assay [4], in [5], in assay [6] and in assay [7] was inactive. Moreover, the outcome in [8], in assay [9], in assay [10], in assay [11], in assay [12] and in assay [13] was inactive. For the same compound, the result in assay [14], in assay [15], in [16], in [17], in assay [18] and in assay [19] was inactive. In assay [20], the result was inactive.

For `CO[Si](C)(CCC(F)(F)C(F)(F)C(F)(F)C(F)(F)C(F)(F)C(F)(F)F)OC`, the outcome in [1], in assay [2], in [3], in [4], in [5] and in assay [7] was inactive. Moreover, the outcome in assay [8], in [9], in assay [10], in assay [11], in assay [12] and in assay [13] was inactive. In addition, the outcome in [14], in [15], in assay [16], in assay [18], in assay [19] and in [20] was inactive.

As for `CCN(CC)c1ccc2c(c1)Oc1cc(N(CC)CC)ccc1C21OC(=O)c2ccccc21`, the AC50 in [1] is 4.05 µM (active); in [4] it was 5.74 µM (active); in [6], 19.9 µM (active); in [15] it was 1.98 µM (active). Further, the result in [2], in [5], in [7], in assay [8], in assay [9] and in assay [10] was inactive. The outcome in assay [11], in [12], in [13], in assay [14], in assay [16] and in assay [17] was inactive. For the same compound, the result in assay [18], in [19] and in [20] was inactive.

For `C=CC(=O)OCC(F)(F)C(F)(F)C(F)(F)COC(=O)C=C`, the concentration at half-maximal activity (AC50) in assay [1] was 23.9 µM (active) and 31 µM (active); in assay [2] it was 24.7 µM (active) and 22.7 µM (active); in assay [4], 41.1 µM (active) and 40.3 µM (active); in assay [5] it was 21.8 µM (active); in assay [7], 11.2 µM (active) and 8.07 µM (active); in [8], 25 µM (active) and 33.8 µM (active). The half-maximal activity concentration (AC50) was 18 µM (active) in assay [10]; 49.9 µM (active) and 758 nM (active) in assay [11]; 53.8 µM (active) in assay [12]; 34.2 µM (active) and 21.4 µM (active) in assay [13]; 19.1 µM (active) and 14 µM (active) in assay [14]; 46.7 µM (active) and 35.5 µM (active) in assay [15]. Moreover, the AC50 in assay [16] was 51.8 µM (active) and 49.1 µM (active); in assay [19], 20.6 µM (active) and 27.4 µM (active); in [20], 30 µM (active) and 22.8 µM (active). The outcome in assay [5], in assay [9], in assay [10], in [12] and in assay [18] was inactive.

Source of the values: PubChem BioAssay (EPA / NIEHS).
